# Cardio protect: protects H9c2 cardiomyocytes from peroxide injury; H2O2 injury protection, ATPLite, 2 h; protection from H2O2 cell death, % at 20 µM; hit rate 0.63% among 360,000; AID 588492;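 active = compounds giving at least 50% protection of heart cells from peroxide-induced death in the single-dose screen, raw or plate-pattern-corrected value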;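 note: 0% = DMSO wells with peroxide and 100% = DMSO wells without peroxide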
# PHOSPHO1 inh: PHOSPHO1 (human) inhibition | Q8TCT1 | recombinant PHOSPHO1, absorbance phosphatase assay | inhibition, % at 13.3 µM | hit rate 1.1% among 290,000 | AID 1565; in the data active = inhibition above about 60%
# Efflux pump mplx: inhibitors of Candida antifungal efflux pumps expressed in yeast | hit rate 0.44% among 330,000 | S. cerevisiae Candida pump triplex, Nile Red efflux | AID 485275 | inhibition, % at 10 µM;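 active = plate passing quality check with inhibition over a set limit, or well fluorescence over plate mean plus 4 SD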;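 note: Nile Red retained in pooled yeast measured as flow cytometry median fluorescence; 0% = buffer negative control and 100% = Enniatin B positive control; higher means more Nile Red kept so more efflux inhibition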
# Cl transport mod: modulators of human KCC2 chloride dependent transport; hit rate 2.2% among 190,000; Q9H2X9; B-score of Tl+ flux slope (higher = more flux/activation; lower = inhibition) at 10 µM; KCC2 cells, thallium flux FluoZin-2 fluorescence; AID 1456;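 active = thallium flux slope and its plate-corrected score both differing from the plate sample mean at a set confidence after two filtering rounds, in either direction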;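 note: slope of fluorescence scaled to starting intensity during 10 to 20 s after thallium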
# Target sequence (Q9H2X9 whole entry, looked up): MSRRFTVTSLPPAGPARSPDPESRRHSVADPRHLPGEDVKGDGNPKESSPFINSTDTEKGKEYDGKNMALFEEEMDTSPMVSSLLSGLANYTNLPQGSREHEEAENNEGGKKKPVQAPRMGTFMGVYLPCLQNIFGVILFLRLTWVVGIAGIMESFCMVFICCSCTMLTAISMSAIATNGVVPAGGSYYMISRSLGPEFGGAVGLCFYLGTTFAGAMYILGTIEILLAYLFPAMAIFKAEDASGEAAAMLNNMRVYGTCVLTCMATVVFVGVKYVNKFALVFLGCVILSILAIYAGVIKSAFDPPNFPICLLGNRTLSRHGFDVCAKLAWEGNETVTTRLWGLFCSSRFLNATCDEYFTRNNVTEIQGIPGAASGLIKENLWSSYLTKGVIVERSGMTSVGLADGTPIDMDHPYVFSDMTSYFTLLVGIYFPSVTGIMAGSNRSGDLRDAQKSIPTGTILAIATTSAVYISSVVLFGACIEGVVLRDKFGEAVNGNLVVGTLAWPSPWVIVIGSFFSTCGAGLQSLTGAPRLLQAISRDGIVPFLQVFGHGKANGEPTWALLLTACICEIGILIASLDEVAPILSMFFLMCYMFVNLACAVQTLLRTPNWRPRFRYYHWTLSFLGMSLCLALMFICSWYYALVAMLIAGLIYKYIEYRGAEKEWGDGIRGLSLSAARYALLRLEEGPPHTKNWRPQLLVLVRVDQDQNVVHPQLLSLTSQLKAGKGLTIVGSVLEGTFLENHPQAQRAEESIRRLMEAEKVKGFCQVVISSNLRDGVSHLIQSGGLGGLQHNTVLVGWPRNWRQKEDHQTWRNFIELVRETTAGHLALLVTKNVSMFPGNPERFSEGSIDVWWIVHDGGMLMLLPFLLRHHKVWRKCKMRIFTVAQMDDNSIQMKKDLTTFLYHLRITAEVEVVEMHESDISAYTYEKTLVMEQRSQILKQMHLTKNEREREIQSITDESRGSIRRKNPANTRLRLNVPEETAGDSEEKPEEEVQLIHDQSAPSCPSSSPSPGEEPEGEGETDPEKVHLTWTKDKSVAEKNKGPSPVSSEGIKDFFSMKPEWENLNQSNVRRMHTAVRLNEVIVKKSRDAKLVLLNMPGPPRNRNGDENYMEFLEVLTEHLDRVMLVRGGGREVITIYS
# Calb FLC: C. albicans growth modulation with fluconazole | C. albicans CaCi-2 (fluconazole-resistant clinical isolate) + fluconazole, Alamar Blue growth, 48 h | growth inhibition, % (no concentration beside the values) | hit rate 0.57% among 300,000 | AID 1979;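 active = growth inhibition above about 58% in most replicates, limit read from the data, passing the limit was not always enough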;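 note: all wells also contain fluconazole at 8 µg/ml as a sub-toxic cotreatment; 0% = median of DMSO wells and 100% = median of geldanamycin control wells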
# Active calls of the source: *; x = no result shown. An excerpt weighted towards active compounds, which were near 3.3% of everything screened.
SMILES,Cardio protect,PHOSPHO1 inh,Efflux pump mplx,Cl transport mod,Calb FLC
C/C(CCC12CC3CC(CC(C3)C1)C2)=N\NC(N)=S,-10,24,0,2,2
CCCCN(CCCC)C(=S)NC(=O)c1ccccc1Cl,6,1,0,65*,-4
CC(=O)c1ccc(S(=O)(=O)N2CCC(NC(=O)c3ccccc3)CC2)cc1,2,25,0,x,2
CN1c2ccccc2Oc2c(c(=O)n(C)c(=O)n2C)C1c1cccc([N+](=O)[O-])c1 (centres undefined),26,12,0,-0.75,9
O=C(CCCn1c(SCC(=O)c2ccc(O)c(O)c2)nc2ccccc2c1=O)NCC1CCCO1 (centres undefined),53*,21,0,-1.3,-22
O=C(COc1ccc2c(c1)CCC2)NCc1cccc(Cl)c1,-2,-4,0,-0.36,72*
CCC(C)n1cnc2c(c1=O)c1nc3ccccc3nc1n2-c1ccc2c(c1)OCCO2 (centres undefined),-12,-12,0,0.015,-10
CC(=O)Nc1ccc(N/C(=N\S(=O)(=O)c2ccccc2)c2ccccc2)cc1,12,38,0,x,x
O=[N+]([O-])c1cc(CN2CCOCC2)c2cccnc2c1O,x,6,x,-0.58,x
Cc1onc(-c2ccccc2)c1C(=O)NC(=S)NNC(=O)c1cccnc1,6,-7,0,-0.6,100*
O=[N+]([O-])c1ccc(O)c2ncccc12,20,6,0,2.4,99*
O=C(Nc1ccc2c(c1)OCCO2)c1cc(F)c(F)cc1Cl,-5,x,0,x,-3
O=C(CN1CCN(S(=O)(=O)c2ccc(Br)cc2)CC1)c1ccc(O)c(O)c1,71*,32,0,x,5
Cc1cccc(-n2c(CCn3nc(C)c([N+](=O)[O-])c3C)n[nH]c2=S)c1,10,97*,0,-0.85,17
Cc1ccc(OCC(=O)NNC(=S)NC(=O)c2cccs2)c(C)c1,40,23,0,x,-27
CN(CC(=O)Nc1cccc(F)c1)C(=O)CCCc1nc2ccccc2c(=O)[nH]1,60*,x,0,x,-4
C[C@H]1CN([C@@H](C)CO)C(=O)CCCn2nncc2CO[C@@H]1CN(C)C(=O)c1ccncc1,-1,x,x,x,x
O/C=c1\ccc2cccc3nc(C(F)(F)F)nc1c23,-22,2,3.0*,x,2
Cc1cc(OC(C)C(=O)N2CCN(c3ccc(F)cc3)CC2)c2c(C)c(C)c(=O)oc2c1 (centres undefined),0,8,0,x,-5
COC(=O)/C=c1/s/c(=C(/C#N)C(=O)N2CCCCC2)n(-c2ccccc2)c1=O,13,-9,0,-0.017,1
CC(C)(C)OC(=O)N1CCC(C(=O)Nc2cccc(C(=O)NCCCCc3ccccc3)c2)CC1,2,x,x,x,x
Cc1cccc(C(=O)N/N=C2\CS(=O)(=O)N(C)c3ccsc32)c1,64*,-15,0,x,0
CCOC(=O)C=C(C(=O)OCC)C(=O)OCC,-28,1,x,0.46,x
Cn1nc(C(=O)Nc2nc(-c3ccccn3)cs2)c2ccccc2c1=O,55*,x,x,x,x
CC(=O)NC(=S)Nc1ccc(NC(=S)NC(=O)c2cccs2)cc1,-2,-21,0,x,1
SMILES,Cardio protect,PHOSPHO1 inh,Efflux pump mplx,Cl transport mod,Calb FLC
O=C(Nc1ccccn1)c1cc2cc([N+](=O)[O-])ccc2s1,-14,-12,0,-0.37,-6
CCOC(=O)CN1C(=O)S/C(=C/c2ccc(N3CCCCC3)o2)C1=O,-2,101*,0,-0.042,-6
COC(=O)c1ccc(CSc2ccccc2NC(=S)Nc2cccc(C(F)(F)F)c2)o1,-10,x,x,x,x
Cn1c(COc2ccccc2)nnc1SCC(=O)Nc1ccc2c(c1)OCO2,6,61*,0,-0.69,-9
Cc1ccc2ccc(C(Nc3ccccn3)c3ccccc3)c(O)c2n1 (centres undefined),88*,4,0,1.1,-5
C/C(=N\NC(=O)CCC(=O)Nc1ccc(C)c(C)c1)C1CC1,6,31,0,x,123*
Cc1ccccc1C(=O)c1cccn1CC(=O)NC1CCCC(C)C1C (centres undefined),-2,17,0,x,-8
Cc1nn(-c2ccc(N3CCOCC3)nn2)c(C)c1CCC(=O)Nc1ccc(F)cc1,4,7,0,x,-18
CCN1/C(=C/c2ccc3ccccc3[n+]2CC)C=Cc2ccccc21,-34,9,0,-3.6,105*
CSc1c(C#N)c(N)nc2sc(C(=O)c3ccccc3)c(N)c12,5,18,0,-0.55,7
COCCn1c(Cc2ccccc2)nnc1SCC(=O)N1CCCCC1C (centres undefined),4,16,0,-0.73,-9
CSC1=NC2(CCCCC2)C2=C(CCCC2)N1,1,101*,0,0,-5
O=C(COc1ccccc1Cl)N1CCN(C(=O)c2ccco2)CC1,3,23,-2,x,2
C/C(=N\NC(=O)c1nn(C)c(C)c1Br)c1ccc(NC(=O)C2CCCC2)cc1,1,17,0,x,112*
Cc1ccccc1C1=C/C(=C(\SS/C(C(=O)c2ccc(OCC(=O)O)c(Cl)c2Cl)=C2\C=C(c3ccccc3C)SS2)C(=O)c2ccc(OCC(=O)O)c(Cl)c2Cl)SS1,0,x,x,x,x
Cc1sc2nc(SCC(=O)N3CCCC3)[nH]c(=O)c2c1C,80*,-6,0,-0.057,0
O=C(CSc1nnc(CNc2ccc(F)cc2)n1Cc1ccco1)N1CCOCC1,-2,88*,0,-0.37,-8
NC1=NC[C@H](CC2CCCCC2)N1CCc1cc(C(F)(F)F)cc(C(F)(F)F)c1,-30,-9,0,-0.025,92*
CCC(=O)NC(=S)NNC(=O)c1ccc(OC)cc1,7,-11,0,1,-6
COc1ccc(/C=N/NC(=O)c2nc(-c3ccccc3)cc(-c3ccccc3)n2)cc1O,51*,-7,0,-0.53,-3
c1cnc(SCCOc2ccc3c(c2)CCC3)nc1,-7,10,0,-0.26,101*
CCOc1ccc(C2=Cc3cc(OC)c(OC)cc3C(=C(Cl)Cl)O2)cc1,x,67*,x,-0.47,x
O=c1cc(COc2ncnc3ccccc23)nc2sccn12,13,-5,0,0.34,-4
CCCCn1c(=O)[nH]c(=O)c2c1nc(-c1ccc(-c3ccccc3Br)o1)n2CC,1,30,0,x,104*
O=c1c2ccccc2nnn1CSc1nnc(-c2cccs2)n1Cc1ccccc1,-4,-36,0,-2,11
SMILES,Cardio protect,PHOSPHO1 inh,Efflux pump mplx,Cl transport mod,Calb FLC
NC(=O)c1c(NC(=O)Cn2nc(C(=O)O)c3ccccc3c2=O)sc2c1CCCC2,6,-10,0,-0.87,3
CCOC(=O)Cc1csc(NC(=O)c2ccc(C)cc2)n1,-15,35,0,-0.074,-11
COc1cc(CNc2ccc(N3CCCC3)cc2)cc(Cl)c1OC,-21,50,0,0.24,87*
CN=C(c1ccc(C)cc1)n1c(=S)nc(-c2ccc(C)cc2)n(C)c1=S,-8,-42,0,-0.2,-1
CCSc1ncnc2sc(C)c(C)c12,-10,-19,0,-0.76,7
Cc1ccc(C(=O)O)cc1N=Cc1cc(Br)cc(Br)c1O,77*,0,0,0.019,-17
Cc1cccc(NC(=S)NNC(=O)c2csc3c2CCCC3)c1,-15,-12,0,21*,50
